From PubChem
HT1080 IDH1KD tx = qHTS for induction of synthetic lethality in tumor cells producing 2HG: qHTS for the HT-1080-IDH1KD cell line. HT-1080 IDH1 knockdown viability, ATP luminescence, 48 h. Potency, µM (doses to about 46.1 µM), actives largely listed as cytotoxic. actives 2% (n = 360,000). AID 686971, 2013
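Luminescent ATP read-out (CellTiter-Glo, 10 min at room temperature) after 48 h compound exposure at 37 °C gave viability of IDH1-knockdown HT-1080 cells. Activity was normalised to DMSO and cell-free wells, then fitted as concentration-response curves.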
TDP1 cell noCPT = qHTS for Inhibitors of human tyrosyl-DNA phosphodiesterase 1 (TDP1): qHTS in cells in absence of CPT; Potency, µM (top dose mostly 46.2 µM), usual class: inhibitors; actives 15% (n = 420,000); DT40 Tdp1-/- hTDP1 cells, no CPT, ATP luminescence, 48 h; also: nearly all actives have a fitted effect of over 55% in size
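DT40 Tdp1-/-;hTDP1 cells, no CPT (DMSO vehicle only), 400 cells/well; compounds pin-transferred; ≥48 hr, 37 °C; CellTiter-Glo 30 min RT dark, luminescence read.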
HT1080NT lethal = qHTS for induction of synthetic lethality in tumor cells producing 2HG: qHTS for the HT-1080-NT fibrosarcoma cell line; HT-1080-NT fibrosarcoma viability, CellTiter-Glo ATP luminescence, 48 h; Potency, µM (titrated, usually from 46.1 µM), most hits filed as cytotoxic; actives 1.6% (n = 360,000);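 also: NT is the 2HG producing partner of a matched IDH1 knockdown line; nearly all actives have a fitted effect of over 55% in size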
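750 cells/well, RPMI + 5% FBS; 2 h settle, compound pin-transfer, 48 h at 37 degrees C. CellTiter-Glo 10 min RT, luminescence. Normalized to DMSO and media-only wells.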
TGFb inhibitor = qHTS for Inhibitors of TGF-b. AID 588855, 2011. actives 1.2% (n = 410,000). HepG2 CAGA-GFP TGF-b/SMAD3 reporter, GFP fluorescence, 18 h; TGF-beta stimulated, 500 pg/mL final. Potency, µM (top dose mostly 46.1 µM), most hits filed as inhibitors; also: nearly all actives have a fitted effect of over 65% in size
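TGF-beta reporter screen: HEPG2 CAGA-GFP, 1% FBS, 500 pg/mL TGF-beta final, 18 h; per-cell GFP summed per well; curves fitted and categorized by class.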
TDP1 cell CPT = qHTS for Inhibitors of human tyrosyl-DNA phosphodiesterase 1 (TDP1): qHTS in cells in presence of CPT; chicken DT40 Tdp1-/-;hTDP1 cells + 20 nM CPT, ATP luminescence, 48 h; Potency, µM (top dose mostly 46.2 µM), most hits filed as inhibitors; actives 12% (n = 420,000); also: nearly all actives have a fitted effect of over 55% in size
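Cell growth measured by CellTiter-Glo luminescence after a minimum 48 h, 37 C compound exposure with 20 nM CPT in Tdp1-knockout DT40 cells stably expressing hTDP1, seeded 400/well; qHTS titration format.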
HepG2 viability = qHTS for Inhibitors of TGF-b: Cytotox Counterscreen | AID 588856, 2011 | actives 0.76% (n = 410,000) | Potency, µM (series often up to 46.1 µM), actives largely listed as cytotoxic | HepG2 CAGA-GFP viability, ATP luminescence, 18 h
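HepG2 CAGA-GFP cells (1000/well, DMEM with 1% FBS) received compound, then TGF-beta at 500 pg/mL final, and were incubated 18 hours at 37 degrees C. Viability was read by CellTiter-Glo luminescence. Media-only wells were set as complete cell-killing and DMSO as no toxicity.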
Numbers stand for hits; [ ] = dose if it differs, or a comment. An excerpt weighted towards active compounds, which were near 17% of everything screened. Calls follow the shape of the dose curve; as a rule, active = well fitted curve in the direction sought with a large enough effect; inconclusive = small, poorly fitted or top-dose-only effect, or another doubt; inactive = no such curve, though single readings can be large; an effect the other way counts as inactive or inconclusive.

`COc1ccc(OC)c(N(CC(=O)Nc2cccnc2)S(=O)(=O)c2ccc(OC)c(OC)c2)c1` gave HT1080 IDH1KD tx inactive, TDP1 cell noCPT inconclusive, HT1080NT lethal inactive, TGFb inhibitor inactive, TDP1 cell CPT inconclusive and HepG2 viability inactive.
For COc1ccc(OC)c(C2CC(=O)c3c([nH]c(C(=O)OC4CCC(C)CC4)c3C)C2)c1 (stereo unspecified) the results were TDP1 cell noCPT 8.2µM, TGFb inhibitor inactive, TDP1 cell CPT 15µM and HepG2 viability inactive.
Screening CCOc1cc(C(=O)OC(C(=O)NC(=O)NC)c2ccccc2)ccc1OCC(=O)N1CCOCC1 (stereo unspecified) returned HT1080 IDH1KD tx inactive, TDP1 cell noCPT 18µM, HT1080NT lethal inactive, TGFb inhibitor inactive, TDP1 cell CPT 18µM and HepG2 viability inactive.
Screening CCn1nc(C)c(/C=N/NC(=S)Nc2ccc(Cl)cc2Cl)c1C returned HT1080 IDH1KD tx inconclusive, TDP1 cell noCPT 6.5µM, HT1080NT lethal inactive, TGFb inhibitor inconclusive, TDP1 cell CPT 8.2µM and HepG2 viability inactive.
For Cc1ccc(NC(=O)CSCC(=O)N2CCN(C(=O)c3ccco3)CC2)cc1 the results were HT1080 IDH1KD tx inactive, TDP1 cell noCPT inactive, HT1080NT lethal inactive, TGFb inhibitor inactive, TDP1 cell CPT inactive and HepG2 viability inactive.
For CN(Cc1ccccc1)S(=O)(=O)c1nnc(NC(=O)c2cccc(Cl)c2)s1 the results were TDP1 cell noCPT 13µM, TGFb inhibitor inactive, TDP1 cell CPT 15µM and HepG2 viability inactive.
For O=C(C1CCN(S(=O)(=O)c2cccnc2)CC1)N1CCN(c2ccc(Cl)cc2)CC1 the results were HT1080 IDH1KD tx inconclusive, TDP1 cell noCPT 3.7µM, HT1080NT lethal inconclusive, TGFb inhibitor inconclusive, TDP1 cell CPT 5.2µM and HepG2 viability inactive.
For O=C(Sc1nnc(-c2ccccc2)o1)N1c2ccccc2Sc2ccccc21 the results were HT1080 IDH1KD tx inactive, TDP1 cell noCPT 18.4µM, HT1080NT lethal inactive, TGFb inhibitor inactive, TDP1 cell CPT 20.6µM and HepG2 viability inactive.
`Brc1ccc(OCCCOc2cccc3cccnc23)cc1` gave HT1080 IDH1KD tx inactive, TDP1 cell noCPT inactive, HT1080NT lethal inactive, TGFb inhibitor inactive, TDP1 cell CPT inactive and HepG2 viability inactive.
For Cc1nc(CC(=O)N2CCC(n3c(C4CCC4)nc4cccnc43)CC2)cs1 the results were TDP1 cell noCPT inactive and TDP1 cell CPT inactive[9.04 µM].
Screening Cc1nc(COC(=O)c2c(C)nn(-c3ccccc3)c2C)cs1 returned HT1080 IDH1KD tx inactive, TDP1 cell noCPT inactive, HT1080NT lethal inactive, TGFb inhibitor inactive, TDP1 cell CPT inactive and HepG2 viability inactive.
`COc1cccc(O)c1CN1CCCC(C(=O)c2cccc(C(F)(F)F)c2)C1` (stereo unspecified) gave HT1080 IDH1KD tx inconclusive, TDP1 cell noCPT 23µM, HT1080NT lethal inactive, TGFb inhibitor 16µM, TDP1 cell CPT 16µM and HepG2 viability inactive.
Screening Cn1nc(C(=O)OCc2ccc(F)cc2)c2ccccc2c1=O returned HT1080 IDH1KD tx inactive, TDP1 cell noCPT inconclusive, HT1080NT lethal inactive, TGFb inhibitor inactive, TDP1 cell CPT inactive and HepG2 viability inactive.
Screening O=C(Nc1ccc(-c2cn3c(n2)SCC3)cc1)c1ccc2ccccc2n1 returned HT1080 IDH1KD tx inactive, TDP1 cell noCPT inconclusive, HT1080NT lethal inactive, TGFb inhibitor inactive, TDP1 cell CPT 16µM and HepG2 viability inactive.
`CC(C)c1ccccc1NC(=S)NC(C)c1ccccc1` (stereo unspecified) gave HT1080 IDH1KD tx inactive, TDP1 cell noCPT 16µM, HT1080NT lethal inactive, TGFb inhibitor inconclusive, TDP1 cell CPT inconclusive and HepG2 viability inactive.
`C[C@H](CO)NC(=O)c1nc[nH]c1C(=O)N[C@@H](C)c1ccccc1` gave HT1080 IDH1KD tx inactive, TDP1 cell noCPT inconclusive, HT1080NT lethal inactive, TGFb inhibitor inactive, TDP1 cell CPT inconclusive and HepG2 viability inactive.
For CCCS(=O)(=O)NCc1c(C)ncc2c1CCN(C(=O)c1ccc(Cl)cc1)C2 the results were TDP1 cell noCPT inactive and TDP1 cell CPT inactive[9.04 µM].
`COc1ccc(CN(C(=O)c2oc3ccccc3c2C)C2CCS(=O)(=O)C2)cc1` (stereo unspecified) gave HT1080 IDH1KD tx inactive, TDP1 cell noCPT inconclusive, HT1080NT lethal inactive, TGFb inhibitor inactive, TDP1 cell CPT inactive and HepG2 viability inactive.
COC(=O)[C@H](CC(C)C)NC(=O)Cn1cnc2c(NCc3ccccc3)ncnc21 was read as HT1080 IDH1KD tx inactive, TDP1 cell noCPT inactive, HT1080NT lethal inactive, TGFb inhibitor inactive, TDP1 cell CPT inactive and HepG2 viability inactive.
`COc1ccc(Nc2c3c(nc4ccc(NC(=O)/C=C/c5cc(OC)c(OC)c(OC)c5)cc24)CCCC3)cc1OC` gave TDP1 cell noCPT 1.8µM, TGFb inhibitor 3.2µM, TDP1 cell CPT 1µM and HepG2 viability 2.8µM.
Screening CCCCNC(=O)c1nn2c(C(F)(F)F)cc(-c3ccc(OC)cc3)nc2c1Br returned HT1080 IDH1KD tx inactive, TDP1 cell noCPT inconclusive, HT1080NT lethal inactive, TGFb inhibitor inactive, TDP1 cell CPT 23µM and HepG2 viability inactive.
`O=S(=O)(NNc1ncc(C(F)(F)F)cc1Cl)c1ccc(F)cc1F` gave HT1080 IDH1KD tx inactive, TDP1 cell noCPT 21µM, HT1080NT lethal inactive, TGFb inhibitor inactive, TDP1 cell CPT inconclusive and HepG2 viability inactive.
`S=C(Nc1cccc(Cl)c1)N(CCCN1CCCC1)Cc1cccn1Cc1ccc(Cl)cc1` gave HT1080 IDH1KD tx 18µM, TDP1 cell noCPT 18µM, HT1080NT lethal 16µM, TGFb inhibitor inconclusive, TDP1 cell CPT inconclusive and HepG2 viability 25µM.
For CC[C@]12C(=O)N(C)C[C@H]([C@@H]3C(=O)N(C)C(=O)[C@@H]31)N2C(=O)c1ccc(C(C)(C)C)cc1 the results were HT1080 IDH1KD tx inactive, TDP1 cell noCPT inactive, HT1080NT lethal inactive, TGFb inhibitor inactive, TDP1 cell CPT inactive and HepG2 viability inactive.
For CCOc1ccc(C(=O)CC(C(=O)O)N2CCN(Cc3ccccc3)CC2)cc1 (stereo unspecified) the results were HT1080 IDH1KD tx inactive, TDP1 cell noCPT 3.66µM, HT1080NT lethal inactive, TGFb inhibitor inactive, TDP1 cell CPT 20.6µM and HepG2 viability inactive.
